IDE act: activators of human insulin-degrading enzyme in cells. P14735. HEK cells, FAbeta-B cleavage, fluorescence polarization; 0% vehicle, 100% cell-free pure enzyme wells. activation, % at 5.96 µM. hit rate 0.073% among 340,000. AID 493087;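 active = activation above the mean of all tested compounds plus 3 SD, set per screening campaign, cut at about 17% in these data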
Target sequence (P14735 whole entry, looked up): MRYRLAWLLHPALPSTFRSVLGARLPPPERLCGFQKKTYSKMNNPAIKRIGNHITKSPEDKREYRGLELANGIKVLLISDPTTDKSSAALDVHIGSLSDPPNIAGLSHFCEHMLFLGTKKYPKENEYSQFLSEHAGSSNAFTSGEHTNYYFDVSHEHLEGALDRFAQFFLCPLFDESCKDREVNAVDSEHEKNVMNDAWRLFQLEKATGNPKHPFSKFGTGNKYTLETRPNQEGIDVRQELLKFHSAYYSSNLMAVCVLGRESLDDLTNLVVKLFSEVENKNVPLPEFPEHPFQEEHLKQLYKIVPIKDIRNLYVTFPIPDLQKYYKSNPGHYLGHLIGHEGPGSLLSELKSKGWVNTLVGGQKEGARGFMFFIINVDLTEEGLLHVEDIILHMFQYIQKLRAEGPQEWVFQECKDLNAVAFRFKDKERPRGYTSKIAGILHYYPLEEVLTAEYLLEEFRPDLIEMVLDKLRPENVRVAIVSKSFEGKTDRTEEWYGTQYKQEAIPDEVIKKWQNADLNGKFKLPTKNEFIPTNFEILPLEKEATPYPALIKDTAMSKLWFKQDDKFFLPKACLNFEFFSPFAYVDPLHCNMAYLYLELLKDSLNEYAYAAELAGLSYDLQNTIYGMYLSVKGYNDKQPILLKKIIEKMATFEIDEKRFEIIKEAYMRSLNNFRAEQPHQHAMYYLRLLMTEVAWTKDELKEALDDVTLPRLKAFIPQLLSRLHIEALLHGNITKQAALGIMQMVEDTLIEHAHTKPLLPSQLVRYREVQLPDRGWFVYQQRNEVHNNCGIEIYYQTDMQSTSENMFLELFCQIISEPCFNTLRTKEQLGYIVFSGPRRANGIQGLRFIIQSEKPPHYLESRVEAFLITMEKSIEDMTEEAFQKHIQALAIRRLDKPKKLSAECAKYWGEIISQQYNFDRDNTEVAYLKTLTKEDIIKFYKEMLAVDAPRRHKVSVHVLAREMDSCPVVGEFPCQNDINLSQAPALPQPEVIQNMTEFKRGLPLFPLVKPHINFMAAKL
CaV13 ICDI inh: Disruptors of the CACNA1D IQ motif to Ca2+-dependent inactivation inhibitor domain association, primary screening, Förster resonance energy transfer in intact living … | HEK cells, CFP/YFP FRET ICDI-IQ, plate reader, 10 min; percent FRET-ratio fall versus neutral wells | inhibition, % at 12.3 µM | hit rate 0.098% among 340,000;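 active = mean replicate inhibition of at least 30% and at least 1% of replicates passing that level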
PolyA inh: blocks polyadenylation in yeast reporter cells; S. cerevisiae SKY197-pL101 polyadenylation reporter, beta-gal luminescence; efflux-impaired pdr1/pdr3 knockout yeast; score 100 = 6 SD above DMSO; AID 1875; activity score, % at 12 µM; hit rate 0.02% among 300,000;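 active = lowest replicate activity score at least 50, where 100 means six control SD above control mean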;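 note: yeast exposed to compound for 9 h at 30 °C; higher score means more reporter readthrough which indicates perturbed polyadenylation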
M18AAP inhibitor: PfM18AAP enzyme inhibition; inhibition, % at 7.35 µM; hit rate 1.2% among 290,000; recombinant PfM18AAP, H-Glu-NHMec fluorogenic cleavage; AID 1822;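 active = inhibition above the campaign mean inhibition over all tested compounds plus 3 SD, cut at about 28% in these data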
ALR inh: human ALR oxidase inhibition via reduced H2O2; purified ALR, DTT oxidation, H2O2 HRP-luminol luminescence; inhibition, % (no concentration beside the values); hit rate 3.8% among 290,000;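 active = mean replicate inhibition above about 79%, with every replicate also reaching it, limit read from the data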
IDE inh: inhibits human insulin-degrading enzyme in HEK cells; P14735; FAbetaB cleavage, fluorescence polarization; inhibition, % at 5.59 µM; hit rate 0.41% among 320,000;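 active = percent inhibition above the average of all tested compounds plus 3 SD, set per screening campaign, cut at about 16% in these data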;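 note: IDE supplied by intact live HEK cells; FP after avidin binding of uncleaved biotin substrate so inhibition keeps polarization high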
Large screens that a line does not name were inactive. Shown are actives, neighbours in structure and some others; about 4.1% of the full set was active somewhere.

COc1cc(C(=S)N2CCCC2)ccc1O	ALR inh 93.8
Cc1cccc(C)c1Nc1c(-c2ccc(N3CCOCC3)cc2)nc2cnccn12	ALR inh 98.8
O=C(O)CSCc1c(F)cccc1Cl	none
CCn1c(SCC(=O)Nc2ccc(C)cc2)nc(O)cc1=O	ALR inh 99
CC(NC(=O)c1cccc(N(C)C)c1)c1ccc(-n2ccnc2)cc1 (stereo unspecified)	ALR inh 97.7 (no result: CaV13 ICDI inh)
CCN(CC)CCCn1c2c(c(SCC(=O)Nc3nc(C)cs3)nc1=O)CCC2	none (no result: M18AAP inhibitor)
COc1cccc(COC(=O)CSCC(=O)Nc2cccc(C)c2)c1OC	none (no result: M18AAP inhibitor)
COc1cccc(NC(=O)CN(C)C(=O)/C=C/c2ccc3ccccc3n2)c1	none (no result: M18AAP inhibitor)
Cc1ccccc1CSc1nc2ccccc2c(=O)[nH]1	none
O=C1CCCCC/C1=N/Nc1ccc(OCc2ccccc2)cc1	ALR inh 99
Oc1ccc2ccccc2c1C=Nc1ccc(N2CCOCC2)cc1	none (no result: IDE act, ALR inh)
Cc1ccc(CNC(=O)CSc2nnc(CNC(=O)c3ccccc3)o2)cc1	none
CC1Cc2nc(SCC(=O)Nc3nc4ccccc4s3)n(C)c(=O)c2S1 (stereo unspecified)	ALR inh 99
Cc1oc(C(=O)Nc2ccc(C(=O)O)cc2)cc1COc1ccccc1	ALR inh 97
N#Cc1c(N)nc(N)nc1Nc1ccc(Br)cc1	none (no result: ALR inh)
CCCCCN1C=CC=C/C1=C\C=C(C#N)C#N	ALR inh 99.0 (no result: IDE act)
Cc1ccc(-n2nc(-c3ccc(N)cc3)cc2N)cc1	ALR inh 98
CC(=O)NC(=S)NNC(=O)COc1ccc([N+](=O)[O-])cc1	none
O=c1oc2cc(Br)ccc2n1CSC1=NCCS1	ALR inh 99 (no result: PolyA inh)
O=C(c1ccc(=O)[nH]c1)N1CCN(S(=O)(=O)c2cc(C(F)(F)F)ccc2Cl)CC1	none (no result: ALR inh)
Cc1ccccc1-n1c(=O)c(C#N)cc2c(=O)n3ccccc3nc21	none
C=CCNc1nc(C(=O)OCC(=O)c2ccc(C)c([N+](=O)[O-])c2)cs1	none (no result: CaV13 ICDI inh)
COc1ccc(CSc2nc(C)cc(C)c2S(C)(=O)=O)cc1	M18AAP inhibitor 28.7
CC1CCCCC1NC(=O)CCS(=O)(=O)c1cc2c(cc1Cl)NC(=O)CO2 (stereo unspecified)	none
O=C1CCC(C(=O)NCc2ccc3c(c2)OCO3)N1 (stereo unspecified)	none
O=C(Nc1ccccc1)C1Cc2ccccc2CN1C(=O)c1ccco1 (stereo unspecified)	ALR inh 97
O=C(Nc1ccc(C(F)(F)F)cc1)N1CCN(c2ccnc3cc(Cl)ccc23)CC1	IDE inh 30 (no result: IDE act)
CCn1cnc2cc(NCc3cccc(OC)c3O)ccc21	ALR inh 94.4
CC(C)n1cc(/C=C2\NC(=O)N(c3cccc(Cl)c3)C2=O)c2ccccc21	none (no result: ALR inh)
O=C(Cc1sc(-c2ccccc2)nc1-c1ccccc1)Nc1ccccc1	none
Cc1ccc(N2C(=O)SC(N(CC(=O)O)c3cccc(C)c3)C2=O)cc1 (stereo unspecified)	ALR inh 98.8
C=CCn1c(SCC(=O)N2CCCC2=O)nc2sc(CC)cc2c1=O	none (no result: PolyA inh, M18AAP inhibitor)
Cc1ccc(C)c(N/N=C2\CCCNC2=O)c1	none
CC(=O)Nc1ccc(C(=O)NNS(=O)(=O)c2ccc(C)cc2)cc1	none (no result: IDE act)
O=C(CSc1nncc2ccccc12)Nc1ccc(F)cc1	none
CCCCNc1c(-c2ccc(-c3ccc(C(C)=O)cc3)c(OC)c2)nc2cnccn12	none (no result: CaV13 ICDI inh, M18AAP inhibitor, ALR inh)
CC1Sc2ccc(S(=O)(=O)N3CCC(C(=O)Nc4ccc(Cl)cc4)CC3)cc2NC1=O (stereo unspecified)	none
CN1CCN(C(=O)CSc2nnc(COc3ccc(Cl)cc3)o2)CC1	none
CCc1ccc(NC2CC(=O)N(CCc3ccc(OC)c(OC)c3)C2=O)cc1 (stereo unspecified)	none
CCN1C=C(Cc2ccc(F)cc2)C2=C(C1)C(c1ccc(F)cc1)C(C#N)=C(N)O2 (stereo unspecified)	ALR inh 99
O=C(NCCCn1ccnc1)C(Cc1ccccc1)N1C(=O)c2ccccc2C1=O (stereo unspecified)	M18AAP inhibitor 29.5
CCCn1c(C)cc(C(=O)CSc2nc3ccccc3c(=O)n2Cc2ccco2)c1C	ALR inh 99.1
O=S(=O)(c1ccc(Cl)cc1)c1cc(O)ccc1O	ALR inh 99
Nc1c(C(=O)NCc2ccc3c(c2)OCO3)nnn1Cc1ccc(Br)cc1	none (no result: ALR inh)
CCOC(=O)N1CCN(c2c(NCCCN(C)c3ccccc3)c(=O)c2=O)CC1	ALR inh 99
Cc1ccc(C(=O)C2CCOC(C)(C)C2)cc1 (stereo unspecified)	none
CCn1cc(C(=O)Nc2ccc(Oc3cccnc3)cc2)c2ccccc21	none (no result: IDE act, PolyA inh, M18AAP inhibitor, ALR inh, IDE inh)
c1ccc2c(c1)OCCc1c-2[nH]c2ccccc12	ALR inh 95.7
O=c1[nH]c(=S)[nH]cc1Oc1ccc(Cl)cc1	none (no result: PolyA inh, M18AAP inhibitor, ALR inh, IDE inh)
Cc1ccc(/C=N/NC(=S)N2CCOCC2)cc1	M18AAP inhibitor 40
COc1ccc([N+](=O)[O-])c(S(=O)(=O)c2ccc(Cl)cc2)n1	ALR inh 75
COc1ccc(N2CCN(S(=O)(=O)CCNC(=O)c3cccs3)CC2)cc1	none (no result: M18AAP inhibitor)
O=C(CSCC(=O)N1CCCCC1)OCC(=O)c1c[nH]c2ccccc12	ALR inh 98.3
O=C1CN(N=Cc2ccco2)C(=O)N1	none (no result: PolyA inh, M18AAP inhibitor, ALR inh, IDE inh)
O=C1Cn2nnc(-c3ccccc3)c2C2c3ccccc3CCN12 (stereo unspecified)	none (no result: IDE act, PolyA inh, M18AAP inhibitor, ALR inh, IDE inh)
CC(=O)Nc1ccc(Nc2nc(C)nc3c2oc2ccccc23)cc1	none
Cc1cc(SCC(=O)N/N=C/c2ccco2)nc2ccccc12	none (no result: IDE act)
Cc1cccc(NCCNc2cccc(C)c2)c1	ALR inh 99 (no result: CaV13 ICDI inh)
CC(C)(C)c1ccc(C(=O)Oc2ccccc2CCC(=O)O)cc1	ALR inh 90.8 (no result: IDE act)
COc1ccc(N2CCN(S(=O)(=O)CCNC(=O)COc3ccccc3OC)CC2)cc1	ALR inh 93
Cc1ccn2c(-c3n[nH]c(=S)n3C)c(C)nc2c1	ALR inh 95
CCC(c1n[nH]c(=S)n1-c1ccccc1)N(C)C (stereo unspecified)	M18AAP inhibitor 31 (no result: ALR inh)
Nc1ccc2nc(CCCO)[nH]c2c1	ALR inh 99
CC(C)c1ccc(NC(=O)CSc2nc(=O)n(CCCN3CCOCC3)c3c2CCC3)cc1	ALR inh 98 (no result: M18AAP inhibitor)

Source: PubChem
